# Screens from PubChem.
# Most compounds without a hit are left out; they make up all but 2.4% or so of the library.
# Cruzain inh Det: blocks cruzain activity in presence of Triton detergent | P25779 | purified cruzain, Z-FR-AMC fluorescence, 0.01% Triton | Potency, µM, hits mostly inhibitors | hit rate 0.43% among 200,000 | AID 1478; further: nearly all actives have a fitted effect of over 40% in size
# Target sequence (P25779 123-467 limits assumed): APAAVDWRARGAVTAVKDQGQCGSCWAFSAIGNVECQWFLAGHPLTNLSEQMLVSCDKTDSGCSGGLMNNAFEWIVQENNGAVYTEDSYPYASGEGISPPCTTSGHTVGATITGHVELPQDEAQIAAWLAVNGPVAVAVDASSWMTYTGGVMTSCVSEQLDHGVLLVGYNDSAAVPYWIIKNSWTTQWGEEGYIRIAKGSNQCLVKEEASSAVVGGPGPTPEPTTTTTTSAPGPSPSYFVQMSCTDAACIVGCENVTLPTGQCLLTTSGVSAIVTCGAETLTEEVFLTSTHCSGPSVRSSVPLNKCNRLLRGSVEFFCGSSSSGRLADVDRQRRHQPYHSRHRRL
#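 Z-FR-AMC hydrolysis (2 uM substrate) by cruzain (1.5 nM) monitored kinetically at ex 360/em 450 nm after 15 min room-temperature compound exposure; 0.01% Triton X-100, pH 5.5, 5 mM DTT.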
# Cruzain noTriton: cruzain (T. cruzi) inhibition without detergent; P25779; Potency, µM, most hits filed as inhibitors; AID 1476; purified cruzain, Z-FR-AMC fluorescence, no detergent; hit rate 2.3% among 200,000; further: nearly all actives have a fitted effect of over 40% in size
#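 Purified cruzain at 1.5 nM, pre-incubated 15 min with compound at room temperature in 100 mM sodium acetate pH 5.5, 5 mM DTT, 0.00005% Triton X-100. Reaction started with 2 uM Z-FR-AMC; AMC fluorescence increase over 60 s gives rate.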
# A number is an active result; i = inactive; ? = inconclusive. The call rests on the fitted dose curve; in most records, active means well fitted curve in the direction sought with a large enough effect; inconclusive means small, poorly fitted or top-dose-only effect, or another doubt; inactive means no such curve, though single readings can be large; an effect the other way counts as inactive or inconclusive.
SMILES,Cruzain inh Det,Cruzain noTriton
O=C(COC(=O)c1cccc(S(=O)(=O)N2CCc3ccccc32)c1)Nc1ncc(Cl)cc1Cl,i,?
COc1cccc(CNC(=O)c2ccc3c(c2)c(C)c(C)n3Cc2ccccc2)c1,i,?
CCC1CCc2c(sc(NC(=O)C3c4ccccc4Oc4ccccc43)c2C(N)=O)C1 (configuration not stated),i,25µM
COc1cc(OC)cc(C(=O)NCC(=O)OCC(=O)NC(C)(C)C)c1,i,i
CCOC(=O)c1c(C)[nH]c(C(=O)COC(=O)CN2C(=O)C3CCCCC3C2=O)c1C (configuration not stated),i,i
O=C(c1ccco1)[C@@H]1[C@@H]2C(=O)N(c3ccc(F)cc3)C(=O)[C@@H]2[C@H]2C=Cc3ccccc3N21,i,25µM
CCOC(=O)N1CCC(NC(=O)c2cnn(-c3ccc(C)cc3)c2C2CCN(C(=O)OC(C)(C)C)CC2)CC1,i,?
Cc1ccc(CNC(=O)C(C)n2nc(C)c3sc4ccccc4c3c2=O)cc1 (configuration not stated),i,4µM
Cc1ccc(S(=O)(=O)Nc2ccc3c(c2)c(C(=O)OC(C)C)c(C)n3S(=O)(=O)c2ccc(C)cc2)cc1,i,5µM
COc1ccc(/C=C(\C#N)c2nc3ccc(C)cc3[nH]2)cc1Oc1ccc(C(F)(F)F)cc1[N+](=O)[O-],i,5µM
COc1ccc(N=Cc2c(O)n(-c3cccc(C)n3)c(=O)c3ccccc23)cc1,i,?
Cc1c([C@@H](C)C2NC[C@H](C)C[C@@H]2O)ccc2c1C[C@@H]1[C@H]2CC=C2C[C@@H](O)CC[C@@]21C (some centres not stated),i,i
Cn1c(=O)c2sccc2n2c(CCCC(=O)Nc3ccc(Oc4ccc(Cl)cc4)cc3)nnc12,i,i
CCOc1ccccc1NC(=O)CN1C(=O)C2(SCC(=O)N2c2cccc(F)c2)c2ccccc21 (configuration not stated),i,i
CN(c1ccccc1)S(=O)(=O)c1ccc(NC(=O)c2ccc(-c3ccccc3)cc2)cc1,i,25µM
CCc1nnc(NS(=O)(=O)c2ccc(NC(=S)NC(=O)/C=C/c3ccc(C(C)C)cc3)cc2)s1,14µM,?
O=C(/C=C/c1ccc(F)cc1)Nc1nc2n(n1)C(c1ccc(Cl)cc1)C=C(c1ccccc1)N2 (configuration not stated),i,i
Cc1cc(C)cc(N=Cc2[nH]c3ccc(Br)c(Cl)c3c2O)c1,i,3.98µM
c1ccc(-c2ccc(N3CCCC4(CCNCC4)C3)cc2)cc1,i,32µM
CN1C(=O)C2(c3ccccc31)N(c1cccc(F)c1)C(=O)CS2(=O)=O (configuration not stated),i,i
CN(C)CCNC(=O)c1cc2c(=O)n(C)c3ccccc3c2n1C,25µM,?
COc1ccccc1NC(=S)NC1CCC(CC2CCC(NC(=S)Nc3ccccc3OC)CC2)CC1 (configuration not stated),i,4µM
COc1ccc(NC(=O)c2ccc3c(c2)CCN3S(=O)(=O)c2ccc(C)cc2)cc1Cl,i,7.9µM
Nc1nc(-c2ccccc2)cs1,i,i
O=C(c1ccc2c(c1)CCN2S(=O)(=O)c1ccc(Cl)cc1)N1CCN(c2ccccc2)CC1,i,?
SMILES,Cruzain inh Det,Cruzain noTriton
CCOC(=O)c1oc2ccccc2c1NC(=O)C1CCCCC1,i,i
O=C(COC(=O)c1ccc2ccccc2c1)Nc1ncc(C(F)(F)F)cc1Cl,i,i
Cc1c(Cl)cccc1NC(=O)Cn1c(=O)cc(C)c2c(C)nn(-c3cccc(F)c3)c21,i,i
CCn1c2ccccc2c2cc(NC(=O)CSc3nnc(-c4cccc(F)c4)o3)ccc21,i,?
O=C(Nc1nc(C2C3CC4CC(C3)CC2C4)cs1)c1cc2cc([N+](=O)[O-])ccc2oc1=O (configuration not stated),i,25µM
CCn1c(SCc2nc3scc(-c4ccccc4)c3c(=O)[nH]2)nnc1-c1cccs1,i,i
CCOC(=O)c1cccc(NC(=O)C2CCN(S(=O)(=O)c3cn(C)cn3)CC2)c1,i,i
O=C(CSc1nnc(-c2ccc(Cl)cc2)c(-c2ccc(Cl)cc2)n1)NC1CCCC1,i,i
O=C(/C=C\NCC(=O)c1ccccc1)c1ccc(F)cc1,i,i
Cc1ccccc1-c1noc(-c2ccc(N3CCC(C)CC3)c([N+](=O)[O-])c2)n1,i,i
FC(F)(F)c1cccc(N2Cc3ccccc3C2)c1,i,i
CCc1ccccc1N(C)C(=O)c1cnc(N2CCOCC2)c2ccccc12,i,i
O=C(CSc1nc2ccccc2[nH]1)NC1CCCc2ccccc21 (configuration not stated),?,i
O=C(Nc1ccc(Cl)cc1F)c1ccc(COc2c(F)c(F)c(F)c(F)c2F)o1,20µM,?
Cc1cccc(C2=NN(c3ccccc3)[C@@H](C(=O)N3CCOC3=O)[C@@H]2c2ccc([N+](=O)[O-])cc2)c1,i,?
COc1ccc(N(C)C(=O)c2cc(S(=O)(=O)N3CCc4ccccc43)cn2C)c(OC)c1,i,i
COc1cccc(C(=O)N2c3cc(C)ccc3C(C)(c3ccccc3)CC2(C)C)c1 (configuration not stated),i,?
O=C(Nc1ccc2oc(-c3ccc4ccccc4c3)nc2c1)c1cc(Br)ccc1Cl,i,i
Cc1cccc(OCc2nc(-c3ccc(-n4cccc4)cc3)no2)c1,i,20µM
Cc1c(CNC2CCC(C)CC2)c(C(=O)O)c(C)n1Cc1ccc(Cl)cc1 (configuration not stated),i,i
CCc1ccc(NC(=O)CSc2nc3n[nH]c(C)c3c(=N)n2-c2cccc(OC)c2)cc1,i,13µM
COC(=O)c1n[nH]c2ccccc12,i,i
Cc1cccc(CCNC(=O)c2ccc3c(c2)nc2n3CCCCC2)c1,i,i
Cc1ccccc1-c1nccc(-n2ccnc2)n1,i,i
CCN1C(=O)C(Cc2nc3ccccc3c(=O)n2C)c2cc(C)ccc21 (configuration not stated),i,i
SMILES,Cruzain inh Det,Cruzain noTriton
CC(C)c1ccc(/C=C/C(=O)NC2CCCCC2)cc1,i,i
COc1ccc(Br)c2c1-c1nc(NC(=O)c3ccc(F)cc3)sc1C2,i,i
COc1cc(NC(=S)NC(=O)c2c(OC)cccc2OC)ccc1NC(=O)c1cccs1,i,i
O=C(CNC(=O)c1ccccc1F)OCC(=O)N1CCCc2ccccc21,10µM,10µM
CC1=CN2C(=N)/C(=C/c3ccc(C)o3)C(=O)N=C2S1,i,i
CCCn1c(=O)sc2cc(NC(=O)c3ccccc3Cl)ccc21,i,i
COc1ccc(CCNc2ccncn2)cc1OC,i,i
CCOc1ccc(-c2nnc(SCC(=O)Nc3cccc(C#N)c3)o2)cc1,25µM,25µM
CN1C(C)(C)CC(=NOC(=O)c2ccccc2)CC1(C)C,i,i
O=C(NNC(=O)c1cc2cc3ccccc3nc2s1)c1cccc(Cl)c1,?,25µM
COc1ccc(C2=C(C)C(N3CCC(C(=O)NCc4ccco4)CC3)=NS2(=O)=O)cc1,i,i
NC(=S)N/N=C\c1c[nH]c2ccccc12,0.71µM,0.32µM
